Assay outcomes deposited in PubChem by The Scripps Research Institute Molecular Screening Center.
PLC-gamma1 inh: inhibitors of human phospholipase C gamma1; P19174; purified PLC-gamma1, fluorogenic substrate, fluorescence; inhibition, % at 12.2 µM; actives 0.84% (n = 370,000); AID 720700; in the data active = inhibition above about 9.5%
proKLK7 act: activators of human kallikrein-7 zymogen | actives 0.9% (n = 370,000) | P49862 | activation, % at 7 µM | purified proKLK7, EDANS-DABCYL substrate fluorescence; 100% is mature enzyme control, 0% vehicle;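 active = activation above the mean of all tested compounds plus 3 SD, computed per campaign excluding outliers beyond control limits, cut at about 13% in these data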
PLC-beta3 inh: inhibitors of human phospholipase C beta3. Purified PLC-beta3, fluorogenic substrate, fluorescence. inhibition, % at 12.2 µM. actives 0.18% (n = 370,000); in the data active = inhibition above about 11%
ADAM17 inh: inhibits human ADAM17 | actives 0.83% (n = 370,000) | inhibition, % at 6.95 µM | P78536 | recombinant ADAM17, EDANS/DABCYL FRET peptide cleavage;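 active = inhibition above the mean of compounds lying between control limits plus 3 SD, set per campaign, cut at about 8.5% in these data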
sPLA2-III inh: Blocks human group III sPLA2 activity; Q9NZ20; QFRET BODIPY PC-A2 liposome hydrolysis, fluorescence; inhibition, % at 12.2 µM; actives 0.56% (n = 370,000);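 active = inhibition above mean plus 3 SD of compounds lying within the high and low control bounds, cut at about 19% in these data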
ADAM10 inh: inhibitors of human ADAM10. recombinant ADAM10, EDANS/DABCYL FRET peptide cleavage, 3 h. inhibition, % at 7 µM. actives 0.62% (n = 370,000). AID 720582;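 active = inhibition above a per-campaign cutoff equal to the mean of compounds falling between control-based bounds plus 3 SD, cut at about 20% in these data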
Target sequence (O14672 214-748 limits assumed): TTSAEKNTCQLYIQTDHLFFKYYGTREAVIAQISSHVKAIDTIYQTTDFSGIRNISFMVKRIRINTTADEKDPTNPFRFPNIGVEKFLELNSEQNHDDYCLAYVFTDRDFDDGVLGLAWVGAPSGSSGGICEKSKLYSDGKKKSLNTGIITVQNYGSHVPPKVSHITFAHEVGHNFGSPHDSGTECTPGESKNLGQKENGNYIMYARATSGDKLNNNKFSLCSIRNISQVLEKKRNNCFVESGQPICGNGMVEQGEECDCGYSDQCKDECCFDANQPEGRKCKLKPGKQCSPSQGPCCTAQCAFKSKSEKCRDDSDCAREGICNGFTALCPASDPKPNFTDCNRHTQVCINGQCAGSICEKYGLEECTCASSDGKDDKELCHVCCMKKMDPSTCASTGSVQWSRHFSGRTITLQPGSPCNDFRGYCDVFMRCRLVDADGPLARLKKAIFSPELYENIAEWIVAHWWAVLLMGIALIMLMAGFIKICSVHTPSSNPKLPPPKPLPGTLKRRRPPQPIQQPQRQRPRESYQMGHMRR
ADAM10 counter: inhibits human ADAM10 in ADAM17 exosite counter-screen; shares compounds with ADAM17 inh; recombinant ADAM10, EDANS/DABCYL FRET peptide cleavage, 3 h; inhibition, % at 6.95 µM; actives 47% (n = 2,900);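 active = mean inhibition over the triplicate runs exceeds the activity threshold set in the earlier primary screen, cut at about 20% in these data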
ADAM17 confirm: confirmation of inhibitors of human ADAM17 | shares compounds with ADAM17 inh | recombinant ADAM17, EDANS/DABCYL QFRET peptide cleavage | inhibition, % at 6.95 µM | actives 65% (n = 2,900);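 active = mean inhibition across replicates above the hit cutoff set in the primary screen, cut at about 8.5% in these data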
Numbers stand for hits; i = inactive; nt = not tested or not shown. A selection: hits, their analogues and other compounds. The true share with any hit is near 3.4%.

SMILES	PLC-gamma1 inh	proKLK7 act	PLC-beta3 inh	ADAM17 inh	sPLA2-III inh	ADAM10 inh	ADAM10 counter	ADAM17 confirm
O=C(COc1ccc(S(=O)(=O)NC2CCCCC2)cc1Cl)NCC1CCCO1 (stereo unspecified)	i	i	i	i	i	i	nt	nt
CC(C)(C)OC(=O)CNC(=O)c1nc[nH]c1C(=O)NCc1ccc(CNC(=O)OC(C)(C)C)cc1	i	i	i	i	i	i	nt	nt
Cc1cc(N2CCN(C(=O)c3[nH]c(C(F)(F)F)nc3-c3ccccc3)CC2)c2ccccc2n1	i	i	i	i	i	i	nt	nt
Cc1cc(-c2ccccc2)n(-c2cc(N/N=C/c3ccccc3O)ncn2)n1	i	i	i	8.7	i	i	i	i
CC(C)(C)OC(=O)N1CCc2onc(-c3ccccc3F)c2C1=O	i	i	i	i	i	i	nt	nt
Cc1ccccc1CN1CCCCC(NC(=O)c2ccc3ccccc3c2)C1=O (stereo unspecified)	i	i	i	21.5	i	i	i	i
CCN1C(=O)c2cccc3c(NC(=O)c4ccc5c(c4)OCCO5)ccc1c23	i	i	i	9.5	i	i	i	i
Cc1cc(F)ccc1-c1cc(C(=O)NCc2ccc(C(F)(F)F)cc2)[nH]n1	i	i	i	11	i	i	24	13
COc1ccccc1C1CC(c2ccccc2)=NN1C(=S)Nc1ccccc1 (stereo unspecified)	i	i	i	i	i	i	nt	nt
Cc1cccc(C)c1NC(=O)C1(C)CSCC(=O)N1CCc1ccc(O)cc1 (stereo unspecified)	i	i	i	11.3	i	i	i	i
S=C(NCc1ccc(Cl)cc1)Nc1ccncc1	i	i	i	8.9	i	i	i	13.2
CCCCCCCCn1cnc2c(N)c(C)c(C)cc21	i	i	i	8.8	i	i	i	9.0
Cc1ccc(NC(=O)c2cc([N+](=O)[O-])ccc2NCc2cccnc2)cc1	i	i	i	9.2	i	i	i	i
O=C(CNC(=O)/C(=C\c1ccc(Br)cc1)NC(=O)c1ccccc1)OCc1ccccc1	i	i	i	10.1	i	i	22.4	i
CC(C)(C)NC(=O)NC(=O)CN1c2cccc3cccc(c23)S1(=O)=O	i	i	i	i	i	i	nt	nt
NC(CSC1(c2cccc3ccccc23)c2ccccc2-c2ccccc21)C(=O)O (stereo unspecified)	i	i	i	10.1	i	i	i	10.2
CC(C)CN(C(=O)C1CC1)c1c(N)n(Cc2ccccc2)c(=O)[nH]c1=O	i	i	i	i	i	i	nt	nt
CCCN1C(=O)c2ccc(C(=O)Nc3cc(C)on3)cc2C1=O	i	i	i	9.7	i	i	i	i
COc1cc(OC)cc(C(=O)NC(=S)NNC(=O)[C@H]2C[C@@H]2c2ccccc2)c1	i	i	i	i	i	i	nt	nt
Cn1c(SCc2ccccc2)nnc1-c1ccc2nonc2c1	i	i	i	i	i	i	nt	nt
COc1ccc(C2=NOC(C(=O)Nc3cccnc3Cl)C2)cc1 (stereo unspecified)	i	i	i	i	i	i	nt	nt
COCC(C)n1c(SCc2nc3ccccc3c(=O)[nH]2)nc2ccccc2c1=O (stereo unspecified)	i	i	i	i	i	i	nt	nt
O=c1cc(-c2ccc(O)cc2)oc2cc(O)cc(O)c12	i	i	i	i	i	i	nt	nt
CCOc1ccc(N=C2SC(C(=O)Nc3ccccc3C#N)C(N)=C2C(=O)Nc2ccc(Cl)cc2)cc1 (stereo unspecified)	i	i	i	9.4	i	i	21.2	16.4
CC(=O)Nc1cccc(NC(C)=O)n1	i	i	i	i	i	i	nt	nt
SMILES	PLC-gamma1 inh	proKLK7 act	PLC-beta3 inh	ADAM17 inh	sPLA2-III inh	ADAM10 inh	ADAM10 counter	ADAM17 confirm
CC(O)c1nc2ccccc2n1CC(=O)Nc1ccc(F)cc1Cl (stereo unspecified)	i	i	i	i	i	i	nt	nt
CC(=O)Nc1ccc(S(=O)(=O)N(C)c2ccc(OCCOc3cccc(C)c3)cc2)cc1	i	i	i	8.7	i	i	26	14
CCN(CC)CCN(C(=O)/C=C/c1cccs1)c1nc2ccc(F)cc2s1	i	i	i	i	i	i	nt	nt
Cc1cc(C(=O)Cn2nnc(-c3ccc(Cl)cc3)n2)c(C)n1CC1CCCO1 (stereo unspecified)	i	i	i	9.0	i	i	i	9.6
CC1=C(C(=O)OCCNC(=O)c2ccccc2O)C(c2ccccc2[N+](=O)[O-])C(C(=O)OCC2CCCO2)=C(C)N1 (stereo unspecified)	i	i	i	13	i	i	i	i
C=CCC12C=C(OC)C(=O)C(C1=O)C(c1ccc(OC)cc1)C2C (stereo unspecified)	i	i	i	i	i	i	nt	nt
CC(c1ccccc1)n1c(SCC(=O)N2CC(=O)Nc3ccccc32)nc2ccccc2c1=O (stereo unspecified)	i	i	i	8.9	i	i	36.7	15.6
O=C(Nc1ccc(N2C(=O)CC3(CCCCC3)C2=O)c(Cl)c1)c1ccccn1	i	nt	i	i	i	i	nt	nt
CC(C)CNC(=S)NC1CC2CCCC(C1)N2Cc1cccs1 (stereo unspecified)	i	i	i	12	i	i	i	i
COc1ccc(Cl)cc1NC(=O)CN(C)C(=O)CSc1ccc2c(c1)OCCO2	i	i	i	8.9	i	i	25	15
O=C(COc1ccccc1Br)NCCc1nc2ccccc2[nH]1	i	i	i	8.9	i	i	i	i
COc1ccc(CNC(=O)CN(Cc2ccc(OC)cc2)C(=O)CCC(=O)Nc2nccs2)cc1	i	i	i	i	i	i	nt	nt
CN(C)c1ccc(N=Nc2ccccc2C(=O)OCC(=O)N2CCCCCC2)cc1	i	i	i	13	i	i	i	8.7
Cc1ccc(S(=O)(=O)CNC(=S)c2cccc(C)c2)cc1	i	i	i	i	i	i	nt	nt
CCc1ccc(N2CC(C)Cn3c2nc2c3c(=O)n(CCN3CCOCC3)c(=O)n2C)cc1 (stereo unspecified)	i	i	i	9.1	i	i	i	i
Nc1nc2ccccc2n1S(=O)(=O)c1ccccc1	i	i	i	9.0	i	i	i	i
NC(=O)C[C@H](N)c1cn([C@@H](CC(N)=O)C(=O)N2CCNCC2)nn1	i	i	i	i	i	i	nt	nt
O=C(CN1CCN(c2nc(-c3ccccc3)cs2)CC1)Nc1ccc(Cl)c(Cl)c1	i	i	i	8.8	i	i	i	12
CC[C@H]1CN2CCc3cc(OC)c(OC)cc3C2C[C@@H]1C[C@H]1NCCc2cc(OC)c(OC)cc21 (stereo partly specified)	i	i	i	i	i	i	nt	nt
